High-throughput results (PubChem)
Sampled rows, rich in hits. Any-hit rate of the full collection: about 6%.
D1 antagonist – human D1 dopamine receptor antagonism; P21728; activity change, negative = inhibition, % at 10 µM; 360,000 compounds, 3.2% hits; AID 504652; HEK293 TREx D1 cells, calcium flux, dopamine EC80; hits give low values; in the data active = activity change below about -30%; also: % is scaled to controls: 0 for no effect and ±100 for the full control effect
Target sequence (P21728 whole entry, looked up): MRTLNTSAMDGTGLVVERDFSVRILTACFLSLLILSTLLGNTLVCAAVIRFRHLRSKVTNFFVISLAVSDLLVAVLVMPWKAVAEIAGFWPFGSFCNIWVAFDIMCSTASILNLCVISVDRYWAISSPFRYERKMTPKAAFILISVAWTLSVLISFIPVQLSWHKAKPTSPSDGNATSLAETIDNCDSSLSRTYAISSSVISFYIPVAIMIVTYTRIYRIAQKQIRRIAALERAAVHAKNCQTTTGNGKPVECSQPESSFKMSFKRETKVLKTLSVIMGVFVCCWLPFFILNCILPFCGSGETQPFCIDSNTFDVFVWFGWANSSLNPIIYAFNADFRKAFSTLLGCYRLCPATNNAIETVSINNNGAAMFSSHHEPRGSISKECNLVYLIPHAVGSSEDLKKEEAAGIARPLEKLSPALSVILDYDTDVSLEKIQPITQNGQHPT
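Antagonism measured as reduced calcium response to an EC80 dopamine addition following 180 s compound pre-read; cells were inducible HEK293 Trex D1 plated overnight at 30 C, read kinetically at 1 cycle/sec.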
D1 PAM – enhances dopamine response at the human D1 receptor; P21728; potentiation, % at 10 µM; HEK293 TREx D1 cells, calcium flux, dopamine EC20 potentiation; 360,000 compounds, 0.036% hits; in the data active = potentiation above about 30%; also: 0% is about no effect
D3 ag – D3 dopamine receptor (human) agonism. P35462. D3R DiscoveRx beta-arrestin cells, luminescence, 90 min. max activation, %. 410,000 compounds, 0.58% hits. AID 652048; in the data active = max activation above about 30%; also: 0% is about no effect
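Agonist mode: compounds and dopamine controls were applied to plated cells for 90 min at 37 degrees C after an overnight attachment at 1500 cells/well. Luminescent read-out followed 30 - 60 minutes at room temperature with DiscoveRx detection reagent.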
D3 antag – blocks the human D3 dopamine receptor; P35462; 360,000 compounds, 2.5% hits; D3R cells, DiscoveRx beta-arrestin luminescence, antagonist mode; hits give low values; max response, negative = inhibition, %; AID 652054; in the data active = max response below about -50%; inconclusive = no clear call, values can overlap the other calls; also: % is scaled to controls: 0 for no effect and ±100 for the full control effect
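Cells expressing the human receptor were seeded at 1500 cells/well, incubated overnight at 37 degrees C in 5% CO2, then exposed to library compounds with dopamine controls for 90 minutes at 37 degrees C before luminescent detection.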
D1 agonist – activates the human D1 dopamine receptor; P21728; HEK293 T-REx D1 cells, calcium flux, agonist mode; activation, % at 2 µM; 360,000 compounds, 1% hits; AID 504660; in the data active = activation above about 30%; also: 0% is about no effect
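Inducible HEK293 T-REx D1 cells, force-coupled to calcium signalling, were plated at 4000 cells/well with tetracycline and held overnight at 30 C. After no-wash calcium dye loading, compound-evoked calcium rise over 180 s flagged agonists.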
* = called active by the depositor; ? = inconclusive; . = no result given.

SMILES | D1 antagonist | D1 PAM | D3 ag | D3 antag | D1 agonist
COc1cc(OC)c(OC)cc1/C=C/c1nc2cc3ccccc3cc2c(=O)n1-c1ccccc1Br | -19 | 1 | 7 | . | 78*
O=C(CCCN=C1NS(=O)(=O)c2ccccc21)OCC(=O)c1ccccc1 | -30* | -4 | 5 | 9 | 17
Cc1ccc(C(C)C)c(OCCCn2c(=O)oc3ccccc32)c1 | 5 | -2 | 4 | . | 33*
CC(C)(C)NC(=O)C(c1cccs1)N(C(=O)C(=O)NC1CCCC1)c1ccccc1F (centres undefined) | 17 | 3 | -15 | -65* | 3
Cc1ccc(S(=O)(=O)N(C)CCCC(=O)Nc2ccc(F)cc2)cc1 | -13 | -3 | -2 | 2 | 3
O=C(O)[C@@H]1[C@H]2C[C@H]3c4[nH]c5ccccc5c4CCN3C[C@@H]2CC[C@@H]1O | 17 | -6 | -71 | -61* | 2
COc1ccc(C2C(C(=O)Nc3ccccc3OC)=C(C)Nc3c(C(=O)Nc4ccccc4)cnn32)c(OC)c1 (centres undefined) | 0 | -4 | -20 | . | 6
CN1CCN(C(=O)Nc2ccc3c(c2)N(C)C(=O)c2ccccc2S3)CC1 | 6 | -9 | 1 | 5 | 5
NC(=O)Nc1ccc(Oc2ncc(C(F)(F)F)cc2Cl)cc1 | -26 | -5 | 2 | 3 | 2
Oc1c(C=Nc2cccnc2)sc2ccccc12 | 9 | 4 | -4 | -65* | 5
CCc1ccccc1NC(=O)c1cc2sc(Cl)cc2n1CC | -3 | -4 | -11 | . | 2
CN1CCN(CCOc2cccc(Cl)c2)CC1 | -24 | -11 | 1 | ? | 8
CN(Cc1nc(Cc2ccccc2F)no1)CC1(N2CCOCC2)CCCCC1 | 0 | -7 | 15 | 3 | 1
COc1ccc(-c2nc(CSCC(=O)NCCC(C)C)c(C)o2)cc1OC | 7 | -2 | 6 | . | -1
COc1ccc(N2CCN(CCNC(=O)c3ccc4nc5ccccc5c(=O)n4c3)CC2)cc1 | 11 | 2 | 3 | 13 | -1
COc1ccc(C2c3c4c(n(C)c3CCN2C)CCN(C)C4c2ccc(OC)cc2)cc1 (centres undefined) | -31* | -2 | 1 | 7 | 2
O=C(CC(=O)N/N=C/c1c(F)cccc1Cl)NCc1ccccc1 | -81* | -4 | 3 | -3 | 0
O=C1[C@H]2C(c3ccccc3)=NN(c3ccccc3)[C@H]2C(=O)N1c1ccccc1 | -45* | -8 | -1 | 1 | 4
Nc1cc(S(=O)(=O)N2CCOCC2)ccc1Oc1cccc(Br)c1 | -44* | -11 | -2 | -18 | 12
CN(C)C(=O)c1ccc(NC(=O)c2cccc(S(=O)(=O)N3CCCc4ccccc43)c2)cc1 | -31* | -4 | 3 | 0 | 7
COCCOC(=O)C1=C(C)Nc2ncnn2C1c1ccccc1 (centres undefined) | -11 | -8 | -1 | 13 | 3
Oc1ccc(Cl)cc1C=Nc1ccccc1Br | -16 | -8 | -4 | 0 | 1
O=S(=O)(NN=C1CCCCCC1)c1ccc(Cl)cc1 | 18 | -3 | -1 | -4 | 2
c1ccc(CSc2nc3ncccc3[nH]2)cc1 | 1 | -1 | 6 | . | -1
CCn1c(CCc2nc3ccccc3[nH]2)n[nH]c1=S | -14 | 0 | 4 | -8 | 2
SMILES | D1 antagonist | D1 PAM | D3 ag | D3 antag | D1 agonist
COc1ccc(Cl)cc1NC(=O)CSc1nc(-c2ccccc2)c2ccccc2n1 | 3 | 5 | -2 | . | 3
O=C(c1ccc2c(=O)n3c(nc2c1)CCCCC3)N1CCN(c2ccc(Cl)cc2)CC1 | -13 | -7 | -2 | 6 | 1
Cc1ccc2oc(-c3cccc(NC(=O)c4sc5c([N+](=O)[O-])cccc5c4Cl)c3)nc2c1 | 5 | 0 | -4 | . | 0
CCN(C(=O)c1cc2c(Cl)nc3ccc(C)cc3c2s1)c1cc(OC)ccc1OC | 12 | -2 | -2 | . | 11
COC(=O)c1ccc(CN2CCC(CO)(Cc3cccc(OC)c3)CC2)cc1 | 5 | 0 | -9 | -80* | 1
Cc1cccc(C)c1NC(=O)C(NC=O)c1ccc(Cl)cc1 (centres undefined) | 7 | -4 | -6 | -56* | 0
CN(c1ccc(C(=O)NCCSCc2ccc(Cl)cc2)cc1)S(=O)(=O)c1ccccc1 | -19 | 5 | -10 | -5 | 39*
Cc1cc(C)c2nc(NNC(=O)c3cc(-c4cccs4)nc4ccccc34)sc2c1 | -2 | -4 | 16 | 89 | -2
COc1ccc(OC)c(NC(=O)Cn2cc(C(=O)c3cccs3)c3ccccc32)c1 | -34* | 4 | -8 | . | 1
NC(=O)[C@@H]1CCCN1Cc1nc(Cc2cccc(C(F)(F)F)c2)no1 | -1 | -2 | -6 | 1 | 1
Cc1ccc(CNC(=O)C2CCCN(c3nc4ccccc4n4cccc34)C2)cc1 (centres undefined) | 5 | 1 | -15 | . | 1
Cc1ccc(Nc2nc(-c3ccc(F)cc3)cs2)nc1 | -37* | -6 | 7 | 38 | 2
Cc1coc2cc3oc(=O)c(CCC(=O)NCCCN4CCOCC4)c(C)c3cc12 | 5 | -8 | 11 | 12 | 2
COc1ccc2c(c1)c1c(c(=O)n(-c3ccc(OC)c(OC)c3)c(=O)n1CC(=O)N1CCCC1)n2C | 2 | 0 | -8 | . | 1
